This excerpt belongs to a sample that is enriched for hits.
Dicer inh: human Dicer pre-microRNA cleavage inhibition. Q9UPY3. AID 1347074. cat-ELCCA pre-miR-21 Dicer processing, chemiluminescence; active compounds read high. z-score at 25 µM. 6% of 47,000 active; in the data active = z-score above about 3, passing the limit was not always enough;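 also: plate controls were vehicle for no effect and no enzyme for full effect; higher signal means more uncleaved substrate so more Dicer inhibition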
The depositor's hits bear a star.

What do the screens show for `Cc1ccc(C2Nn3c(C)nnc3SC2C(=O)Nc2ccc(C)cc2Br)cc1` (configuration not stated)?
Dicer inh: 0.22

How did CC(C)(C)c1ccc(C(=O)N/N=C(/C(=O)O)c2ccccc2)cc1 do in these assays?
Dicer inh: 0.11

Results for Cc1ccc(-c2nnc3c4ccccc4c(C)nn23)cc1S(=O)(=O)N(C)C1CCCCC1 ?
Dicer inh: 0.96

What do the screens show for `O=C(C1Sc2nnc(-c3ccccc3)n2NC1c1ccccc1)N1CCCC1` (configuration not stated)?
Dicer inh: -0.08

Results for COc1ccc(-c2nc3sc4c(c3c(=O)[nH]2)CCCC4)cc1OC ?
Dicer inh: 5.08*

How did CCOc1cccc(=O)c2c(C)n(-c3ccc4c(c3)OCO4)c(C)c12 do in these assays?
Dicer inh: -1.04

What do the screens show for `Cc1cc(=O)n2c(n1)NC(Nc1ccc(C(C)C)cc1)=NC2c1ccccc1` (configuration not stated)?
Dicer inh: -0.97

Results for FC(F)(F)c1cc(C(F)(F)F)n2nc(-c3ccc(Cl)cc3)cc2n1 ?
Dicer inh: -0.11

Results for O=C1CC(NCCc2c[nH]c3ccccc23)C(=O)N1c1cccc(Cl)c1 (configuration not stated) ?
Dicer inh: 0.63

What do the screens show for `Cc1c(C#N)c(-n2cccc2)n(Cc2cccs2)c1C`?
Dicer inh: 0.88

What do the screens show for `COc1cccc2c1OC(CCSC)N1N=C(c3cc(C)ccc3O)CC21` (configuration not stated)?
Dicer inh: -0.7

How did CCOc1ccc(C2Nc3c(C)cccc3-c3cc(C)nn32)cc1 (configuration not stated) do in these assays?
Dicer inh: 1.22

Results for Cc1cc(=O)[nH]c(SCc2cn3c(C)cccc3n2)n1 ?
Dicer inh: 4.77*

What do the screens show for `Cc1nn(C)c(NC(=O)c2ccccc2)c1Br`?
Dicer inh: -2.55

What do the screens show for `CC(C)(C)c1ccc(-c2n[nH]c(=S)n2Cc2ccco2)cc1`?
Dicer inh: -0.25

What do the screens show for `CN(C)c1ccc(C2CC(=O)C=C(NC3Cc4ccccc4C3)C2)cc1` (configuration not stated)?
Dicer inh: 4.63*

How did COc1ccc(OC)c(C(=O)CC2(O)C(=O)N(Cc3ccccc3)c3ccc(Br)cc32)c1 (configuration not stated) do in these assays?
Dicer inh: 2.47

How did COC(=O)c1ccc2cc(C(=O)O)ccc2c1 do in these assays?
Dicer inh: 5.36*

How did O=C(O)/C=C\C(=O)NCCc1ccc(Cl)cc1 do in these assays?
Dicer inh: 7.2

What do the screens show for `COc1ccc(OC)c([N+](=O)[O-])c1N1CCOCC1`?
Dicer inh: -0.37

Results for CCOC(=O)N1CCN(S(C)(=O)=O)CC1 ?
Dicer inh: 3.54*

What do the screens show for `O=C1CC(c2ccco2)CC2=C1C(c1ccccc1)n1c(nc3ccccc31)N2` (configuration not stated)?
Dicer inh: -1.69

What do the screens show for `Cc1ccc2[nH]c(=O)c(-c3noc(-c4ccccc4F)n3)cc2c1`?
Dicer inh: 0.84

Results for C=CCOc1ccc(C(=O)N(Cc2ccc(C(C)C)cc2)C2CCS(=O)(=O)C2)cc1 (configuration not stated) ?
Dicer inh: 1.2

What do the screens show for `Cc1ccc2oc(-c3ccco3)c(O)c(=O)c2c1`?
Dicer inh: -2.85

Results for Cc1n(CC(=O)c2ccc(C(C)(C)C)cc2)c2ccccc2[n+]1C ?
Dicer inh: 4.94*

How did N#Cc1ccsc1NC(=O)c1ccc2c(c1)CCO2 do in these assays?
Dicer inh: 1.74

How did CCc1cc(C(=O)c2ccc(OC)cc2)c(NC(=O)c2ccc(OC)cc2)s1 do in these assays?
Dicer inh: -1.23

What do the screens show for `FC(F)(F)c1c2c(nc3cc(C4CC4)nn13)-c1ccccc1CC2`?
Dicer inh: -0.88

How did CC(C)(C)C(=O)NCC1COc2ccccc2O1 (configuration not stated) do in these assays?
Dicer inh: 18.6

How did O=C(O)CCCN1C(=O)C(=O)/C(=C(\O)c2ccc(F)cc2)C1c1cccnc1 (configuration not stated) do in these assays?
Dicer inh: 0.01

How did CSCC[C@H](NC(=O)OC(C)(C)C)C(=O)OCc1ccc(CC(=O)O)cc1 do in these assays?
Dicer inh: 3*

How did COC(=O)c1ccc(COC(=O)CCc2nc3ccccc3[nH]c2=O)cc1 do in these assays?
Dicer inh: 2.72

Results for CCCCSC1=C(C#N)C(=O)NC(c2ccc(OC)cc2)S1 (configuration not stated) ?
Dicer inh: -2.05

Results for Nc1ccccc1SC1CC(=O)N(c2cccc(Br)c2)C1=O (configuration not stated) ?
Dicer inh: 0.08

Results for COc1ccc(-c2cc(C(F)(F)F)nc(SCCC(=O)N3CCCC3)n2)cc1 ?
Dicer inh: 3.26*

What do the screens show for `CC(NCc1ccccc1)c1ccco1` (configuration not stated)?
Dicer inh: -0.68

Results for O=C1CC(c2ccccc2)C(=O)N1c1cc(Cl)cc(Cl)c1 (configuration not stated) ?
Dicer inh: 5.33*

How did O=C(Oc1ccc(OC(=O)c2ccco2)c(Cl)c1)c1ccco1 do in these assays?
Dicer inh: 7.37*

What do the screens show for `CC1(C)CC(=O)C2=C(C1)N1C(=C(C#N)C2c2cccs2)N=C(N)c2ccccc21` (configuration not stated)?
Dicer inh: -1.28

Results for O=c1oc2c(-c3ccccc3F)cc(O)cc2s1 ?
Dicer inh: 9.17

Assay outcomes deposited in PubChem BioAssay by Center for Chemical Genomics, University of Michigan.
